Nrf2 activator – qHTS of Nrf2 Activators; AREc32 ARE-luciferase reporter (MCF7-derived line), luminescence, 24 h; Potency, µM (doses to about 46.1 µM), inactives show at the top dose activation, hits mostly activators; actives 0.31% (n = 410,000); AID 624171, 2012; further: % of control where 0% means no effect; nearly all actives have a fitted effect of over 65% in size
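Luminescent ARE reporter assay in AREc32_Fluc cells: overnight plating at 37 deg C, 24 hr compound incubation, Steady-Glo added, 30 min RT before reading.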
Nrf2 inh – Nrf2 qHTS screen for inhibitors; A549 ARE-Fluc reporter, luciferase luminescence, 18-24 h; Potency, µM (titrated, usually from 46 µM), without a hit: at the highest dose activity change, negative = inhibition, most hits filed as inhibitors; actives 2.1% (n = 360,000); AID 504444, 2011; further: on the % scale 0 is the no-effect control and ±100 the full control effect; nearly all actives have a fitted effect of over 60% in size
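Reporter: ARE-Fluc in A549. Exposure: 18-24 h, 37 °C, 5% CO2, 5% FBS OPTI-MEM. Readouts: fluorescent cytotoxicity (CellTiter-Fluor), then luminescent Nrf2 signal after BugLite.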
A549 tox – Nrf2 qHTS screen for inhibitors: counterscreen for cytotoxicity; A549 ARE-Fluc cells, CellTiter-Fluor viability, 18-24 h; Potency, µM (series often up to 46 µM), inactives show at the highest dose activity change, negative = cytotoxicity, usual class: inhibitors; actives 0.16% (n = 390,000); AID 504648, 2011; further: on the % scale 0 is the no-effect control and ±100 the full control effect
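A549 ARE-Fluc cells in 5% FBS OPTI-MEM, 5000 cells/well, rested 2 h then exposed to compounds in concentration-response for 18-24 h at 37 °C. Viability by CellTiter-Fluor fluorescence (Ex 405/Em 525) after 30 min; luciferase luminescence (BugLite, 15 min, RT) read afterwards.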
Pin1 inh – qHTS Assay to Find Inhibitors of Pin1; Pin1 FP peptide displacement, HiFluor488, 10 min; Potency, µM (top dose mostly 115 µM), for inactives: at the top dose activity, negative = inhibition, most hits filed as inhibitors; actives 0.009% (n = 390,000); AID 504891, 2011; active means well fitted inhibition curve with a large enough effect in the polarisation, with a control signal flat, not every such curve was filed as active; inconclusive means small, poorly fitted or top-dose-only effect, or effect the other way, or a change in a side signal; inactive means no such curve, though single readings can be large or run the other way; the % refers to the polarisation; further: on the % scale 0 is the no-effect control and ±100 the full control effect
Target sequence (Q13526 whole entry, looked up): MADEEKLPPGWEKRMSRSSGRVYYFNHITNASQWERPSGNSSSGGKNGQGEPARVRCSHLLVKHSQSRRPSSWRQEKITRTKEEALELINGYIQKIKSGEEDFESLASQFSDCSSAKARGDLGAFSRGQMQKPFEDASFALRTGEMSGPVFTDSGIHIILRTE
Active calls of the source: *; ? = inconclusive; nt = not tested or not shown; [ ] = another dose, or the depositor's remark. In the library only some 2.2% were active in any assay of this set; here they are far more common. Unless noted, the call rests on the fitted dose curve; in most records, active means well fitted curve in the direction sought with a large enough effect; inconclusive means small, poorly fitted or top-dose-only effect, or another doubt; inactive means no such curve, though single readings can be large; an effect the other way counts as inactive or inconclusive. Potency means the concentration at half of the fitted maximal effect.

SMILES | Nrf2 activator | Nrf2 inh | A549 tox | Pin1 inh
CCOC(=O)[C@H]1[C@H]2COc3ccc(Cl)cc3[C@@H]2N2C(=O)c3ccc(F)cc3NC(=O)[C@@]12C | 3.5% | 23.1µM* | -8.3% | ?
CN1/C(=C\C(=S)NC(=O)c2cccc(Br)c2)C(C)(C)c2ccccc21 | 3.0% | 20.6µM* | -13.5% | 21.2%
Fc1ccc(Nc2nc(NCc3ccco3)c3ccccc3n2)cc1 | -1.0% | 18.4µM* | -11.2% | ?
CC1(C)CC(=O)C2=C(C1)N=C1c3ccccc3C(=O)C1C2c1ccc(Cl)cc1 (stereo not given) | 0.4% | 25.9µM* | 25.9µM* | -9.7%
COc1ccc(C2=Nn3c(nnc3-c3cccc(OC)c3OC)SC2)c(OC)c1 | nt | -11.9% | -3.3% | -6.9%
CN(CCc1ccccc1)C(=O)c1cccc(NC(=O)Cc2cccc(NC(=O)C3CCCN(C(=O)c4ccccc4)C3)c2)c1 (stereo not given) | 2.9% | 25.9µM* | -11.1% | 10.4%
CC(=O)N1c2ccc(C)cc2Sc2c1ccc1ccccc21 | 7.1% | -4.4% | 4.0% | -1.5%
CC(/C=N/NC(=O)c1nnn(-c2nonc2N)c1CN1CCCCC1)=C\c1ccccc1 | 1.6% | 5.17µM* | ? | 0.2%
O=C(C=P(c1ccccc1)(c1ccccc1)c1ccccc1)c1ccccc1-c1ccccc1C(=O)C=P(c1ccccc1)(c1ccccc1)c1ccccc1 | 0.2% | 2.06µM* | 4.61µM* | ?
Cc1ccc(S(=O)(=O)C(C#N)c2nc3ccccc3nc2N2CC(C)OC(C)C2)cc1C (stereo not given) | 2.4% | ? | nt | -4.0%
Cc1nc(CS(=O)(=O)c2ccccc2)cc(N2CCN(c3ccccc3F)CC2)n1 | -0.8% | 20.6µM* | -1.2% | 6.3%
CCOC(=O)c1c(-n2cnnn2)sc2c1CCCC2 | -1.0% | -31.2% | -1.6% | -3.8%
Cc1ccc(C(=O)CSc2nnc(CNc3ccc(C)cc3C)n2Cc2ccco2)cc1 | -0.4% | 23.1µM* | ? | ?
O=C(Nc1ccc(OC(F)F)c(Cl)c1)Nc1ccc2c(c1)OCO2 | -0.5% | ? | -24.9% | 0.6%
COc1ccc(CCNC(=O)CSc2nnnn2-c2cccc(C(C)=O)c2)cc1OC | 5.3% | 7.8% | -1.2% | 3.6%
CC(=O)c1ccc(NC(=O)COc2ccccc2-c2nc(-c3ccc(C)cc3)no2)cc1 | 6.3% | 25.9µM* | -17.2% | 1.8%
CC(C)Cn1c(-c2ccc(S(=O)(=O)N3CCCC3)cc2)csc1=Nc1ccccc1 | 1.2% | 16.4µM* | 4.4% | -1.2%
C[C@@H]1C(=O)O[C@@H]1[C@@H](C)CO[Si](c1ccccc1)(c1ccccc1)C(C)(C)C | nt | -3.4% | -3.6% | -1.5%
CCOC(=O)C1=C(C)NC(C)=C(C(=O)OCC)C1c1cccc([N+](=O)[O-])c1 | 3.3% | nt | nt | nt
CCOC(=O)c1cnc2ccc(OCC)cc2c1NCc1ccccc1OC | -0.1% | 6.51µM* | 11.6µM* | 11.5%
O=C(NNc1nc(-c2ccc(F)cc2)cs1)c1ccccc1 | -0.7% | 14.6µM* | ? | 4.1%
Cc1ccc(NC(=O)C2CCN(c3ncnc4sc(C)c(C)c34)CC2)cc1S(=O)(=O)N(C)C | -0.1% | 23.1µM* | -16.1% | 13.1%
NC(=O)N=Nc1c2[nH]c3ccccc3nc-2c2ccccc12 | 10.3% | 10.3µM* | ? | ?
Cc1[nH]c2ccccc2c1N=Nc1ccccc1F | ? | ? | -9.6% | ?
O=C1c2ccccc2NC(c2ccc(Br)s2)N1O (stereo not given) | 6.1% | 18.4µM* | -17.0% | 5.9%
SMILES | Nrf2 activator | Nrf2 inh | A549 tox | Pin1 inh
CN1CCN(c2cccc(Nc3nn4c(=O)c5ccc(C(F)(F)F)cc5nc4s3)c2)CC1 | nt | nt | nt | 2.8%
Cc1nn(-c2ccc3ccccc3c2)c(=O)c2ccccc12 | ? | ? | -19.9% | 0.8%
CCCN1CNc2c(c(=O)[nH]c(=S)n2CCc2ccc(C)cc2C)C1 | nt | 9.5% | 3.3% | -8.7%
Cc1ccc(S(=O)(=O)N2[C@@H](c3ccc(C(C)(C)C)cc3)C(C(=O)O)=CC[C@H]2c2ccc(C(C)C)cc2)cc1 | 2.8% | 2.91µM* | ? | nt
Cc1nn(-c2nc3ccccc3[nH]2)c(=O)c2ccccc12 | -2.0%[9.22 µM] | 1.3µM* | -4.2% | -0.3%
Oc1ccc(Br)cc1C1C=C(c2ccc3c(c2)OCO3)NC(c2ccc(F)c(Br)c2)N1 (stereo not given) | nt | ? | -17.1% | ?

Assay outcomes as filed in PubChem.
